Test results from PubChem BioAssay AID1159580 (chemical genetic matrix, 2015).
Several values for one entry are separate records, joined by “and”; a condition that tells them apart may be missing. Equal entries are not always repeated. The whole screen tested about 5,500 compounds, of which about 2,000 (36%) were called active. About 18% were inconclusive and are not listed. Rule as the data show it: active = normalized growth mostly below about 0.91 (no sharp cut-off); inconclusive = no clear call, values can overlap the other calls; inactive = mostly above about 0.92. Some of the results follow.

Assay: chemical genetic growth profiling, strain panel (AID 1159580);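 also: tested at 20 µM; growth read once vehicle control cultures reached saturation at 30 °C; 1 = growth at the plate median or of vehicle wells; lower values mean less growth of the strain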
Conditions: S. cerevisiae deletion strains, growth OD

Measured: normalized growth

CC(C)NC[C@H](O)COc1cccc2ccccc12
inactive: locus YAL021C, strain ccr4, stronger effect = lower value 0.985 | locus YAL026C, strain drs2, stronger effect = lower value 1 | locus YAL030W, strain snc1, stronger effect = lower value 0.986 | locus YBL061C, strain skt5, stronger effect = lower value 0.984 | locus YBR009C, strain hhf1, stronger effect = lower value 0.98 | locus YBR021W, strain FUR4, stronger effect = lower value 0.997 | locus YBR023C, strain chs3, stronger effect = lower value 0.99 | locus YBR171W, strain sec66, stronger effect = lower value 0.989 | locus YBR229C, strain ROT2, stronger effect = lower value 1.01 | locus YBR231C, strain swc5, stronger effect = lower value 0.989 | locus YBR279W, strain paf1, stronger effect = lower value 0.99 | locus YCL011C, strain gbp2, stronger effect = lower value 0.993 | locus YCL016C, strain dcc1, stronger effect = lower value 0.991 | locus YCL029C, strain bik1, stronger effect = lower value 1.02 | locus YCL061C, strain MRC1, stronger effect = lower value 0.994 | locus YCL069W, strain vba3, stronger effect = lower value 0.993 | locus YCR088W, strain abp1, stronger effect = lower value 0.991 | locus YDL005C, strain med2, stronger effect = lower value 0.981 | locus YDL035C, strain GPR1, stronger effect = lower value 0.993 | locus YDL040C, strain nat1, stronger effect = lower value 0.992 | locus YDL074C, strain BRE1, stronger effect = lower value 1.02 | locus YDL101C, strain DUN1, stronger effect = lower value 1.01 | locus YDL134C, strain PPH21, stronger effect = lower value 0.979 | locus YDL185W, strain tfp1, stronger effect = lower value 1.03 | locus YDL192W, strain arf1, stronger effect = lower value 1.02 | locus YDR001C, strain nth1, stronger effect = lower value 0.991 | locus YDR069C, strain doa4, stronger effect = lower value 1 | locus YDR101C, strain arx1, stronger effect = lower value 1 | locus YDR137W, strain rgp1, stronger effect = lower value 1 | locus YDR159W, strain sac3, stronger effect = lower value 0.976 | locus YDR162C, strain NBP2, stronger effect = lower value 1 | locus YDR195W, strain ref2 0.962 | locus YDR297W, strain sur2, stronger effect = lower value 1.01 | locus YDR318W, strain mcm21, stronger effect = lower value 1.02 | locus YDR334W, strain swr1, stronger effect = lower value 0.999 | locus YDR335W, strain msn5, stronger effect = lower value 0.991 | locus YDR388W, stronger effect = lower value 1.02 | locus YDR392W, strain spt3, stronger effect = lower value 0.943 | locus YDR502C, strain sam2, stronger effect = lower value 1 | locus YEL003W, strain gim4, stronger effect = lower value 1 | locus YEL037C, strain rad23, stronger effect = lower value 1.02 | locus YEL061C, strain CIN8 (second series), stronger effect = lower value 0.993 | locus YEL061C, strain CIN8, stronger effect = lower value 1.01 | locus YER015W, strain faa2, stronger effect = lower value 0.969 | locus YER016W, strain bim1, stronger effect = lower value 0.986 | locus YER110C, stronger effect = lower value 1.02 | locus YER111C, strain swi4, stronger effect = lower value 0.986 | locus YER155C, strain BEM2 (second series), stronger effect = lower value 0.98 | locus YER155C, strain BEM2, stronger effect = lower value 1.01 | locus YER167W, strain BCK2, stronger effect = lower value 1 | locus YFR010W, strain ubp6, stronger effect = lower value 1.01 | locus YGL078C, strain dbp3, stronger effect = lower value 1.01 | locus YGL086W, strain mad1, stronger effect = lower value 0.994 | locus YGL167C, strain pmr1, stronger effect = lower value 0.982 | locus YGL173C, strain kem1, stronger effect = lower value 0.993 | locus YGL227W, strain vid30, stronger effect = lower value 0.992 | locus YGL240W, strain doc1, stronger effect = lower value 0.977 | locus YGL248W, strain PDE1, stronger effect = lower value 1.01 | locus YGL253W, strain hxk2, stronger effect = lower value 1 | locus YGR078C, strain PAC10, stronger effect = lower value 1.01 | locus YGR135W, strain pre9, stronger effect = lower value 1.02 | locus YGR252W, strain gcn5, stronger effect = lower value 0.992 | locus YHR013C, strain ard1, stronger effect = lower value 0.953 | locus YHR027C, strain rpn1, stronger effect = lower value 0.988 | locus YHR030C, strain SLT2, stronger effect = lower value 1.01 and 1.06 | locus YHR079C, strain IRE1 (second series), stronger effect = lower value 1.02 | locus YHR079C, strain IRE1, stronger effect = lower value 1.08 | locus YHR094C, strain hxt1, stronger effect = lower value 1.02 | locus YHR129C, strain ARP1, stronger effect = lower value 1.01 | locus YHR142W, strain chs7, stronger effect = lower value 1.01 | locus YHR200W, strain rpn10, stronger effect = lower value 1.02 | locus YIL066C, strain RNR3, stronger effect = lower value 1.01 | locus YIL073C, strain SPO22, stronger effect = lower value 1.04 | locus YIL125W, strain kgd1, stronger effect = lower value 1.02 | locus YIR030C, strain dcg1, stronger effect = lower value 1.03 | locus YJL092W, strain hpr5, stronger effect = lower value 0.993 | locus YJL095W, strain BCK1 (second series), stronger effect = lower value 0.987 | locus YJL095W, strain BCK1, stronger effect = lower value 1.01 and 1.02 | locus YJL115W, strain asf1, stronger effect = lower value 0.987 | locus YJL129C, strain trk1, stronger effect = lower value 1.01 | locus YJL134W, strain LCB3, stronger effect = lower value 1.01 | locus YJL154C, strain vps35, stronger effect = lower value 0.992 | locus YJL164C, strain tpk1, stronger effect = lower value 0.989 | locus YJL166W, strain qcr8, stronger effect = lower value 0.983 | locus YJL168C, strain set2, stronger effect = lower value 1.02 | locus YJL187C, strain SWE1 (second series), stronger effect = lower value 1.01 | locus YJL187C, strain SWE1, stronger effect = lower value 0.984 | locus YJR043C, strain POL32, stronger effect = lower value 1.01
